Here are results for four compounds from PubChem BioAssay AID2284344 (EPA ToxCast).

Results filed as inconclusive are left out. Activity calls are given as the source filed them. Rule for the calls: active = hit-call score of the fitted dose curve at least 0.9, where 1 is the maximum; inconclusive = response in the unintended direction; inactive = score below 0.9.

This assay deals with frog Peroxisome Proliferator-activated Receptor-alpha (PPARa), gene 398843. Nature of the assay: ATG_frPPARa_EcoTox2: Attagene TRANS-FACTORIAL EcoTox-2 HepG2 Assay for frog Peroxisome Proliferator-activated Receptor-alpha (PPARa). As for the experimental part:
ATG_EcoTox2 is a cell-based, multiplexed assay created by modifying the existing Attagene TRANS-FACTORIAL system to include a panel of nuclear receptors from some or all the following species: human (Homo sapiens), african clawed frog (Xenopus laevis), rainbow trout (Oncorhynchus mykiss), japanese medaka (Oryzias latipes), and zebrafish (Danio rerio). The ECOTOX2-FACTORIAL format uses HepG2, a human liver cell line, with measurements taken at 24 hours after chemical dosing in a 24-well plate. ATG_frPPARa_EcoTox2 is one of 29 assay components calculated in the ATG_EcoTox2 assay. It is designed to make measurements of mRNA induction, a form of inducible reporter, as detected with fluorescence intensity signals by Reverse transcription polymerase chain reaction (RT-PCR) and Capillary electrophoresis technology.The assay endpoint ATG_frPPARa_EcoTox2 was analyzed in the positive analysis fitting direction relative to DMSO as the negative control and baseline of activity. Using a type of inducible reporter, measures of mRNA for gain-of-signal activity can be used to understand the reporter gene at the transcription factor-level as they relate to the gene PPARa. Furthermore, this assay endpoint can be referred to as a primary readout, because this assay has produced multiple assay endpoints where this one serves a reporter gene function. To generalize the intended target to other relatable targets, this assay endpoint is annotated to the nuclear receptor intended target family, where the subfamily is non-steroidal.
Human liver HepG2 cells are transiently transfected with multiple reporter transcription units (MRTUs) in 6-well plates using FuGene 6 reagent (Roche; 3 ml FuGene/1 mg DNA). The MRTU constructs are regulated by a cis-regulating element (promoter). Each RTU expresses a GAL4-UAS that regulates the transcription of a nearby target reporter gene sequence. A major difference between the CIS and TRANS system is that in CIS activities of endogenous TFs are measured, whereas the TRANS assay evaluates changes in activities of exogenous, chimeric NR-Gal4 proteins. […] At the end of 24 hour incubation, total RNA was isolated using TriZol reagent (Invitrogen). The isolated RNA is then reverse-transcribed using oligo(dT) primer and Mo-MLV reverse transcriptase (Invitrogen) with DNAse I (Ambion) treatment for 30 min. The one-tenth of the produced cDNA was amplified by PCR using Taq DNA polymerase (Invitrogen) and two reporter sequence-specific primers. […] The fragments were purified using Qiaquick PCR columns (Qiagen), analyzed on an ABI 3130xL genetic analyzer (Applied Biosystems) with peak positions identified by using a set of X-rhodamine (ROX)-labeled MapMarker1000 molecular weight standards (BioVentures). […]
As for `O=P(Oc1ccccc1)(Oc1ccccc1)Oc1ccccc1`, the compound was called inactive.

`O=C(O)C(F)(F)C(F)(F)C(F)(F)C(F)(F)C(F)(F)C(F)(F)C(F)(F)F`: the AC50 was 75 µM (active).

Turning to `O=S(=O)(O)C(F)(F)C(F)(F)C(F)(F)C(F)(F)C(F)(F)C(F)(F)F`, the compound was called inactive.

As for `[Cl][Sn]([c]1ccccc1)([c]1ccccc1)[c]1ccccc1`, the compound was classed as inactive.

As a reminder, the AC50 is the concentration at which the activity in the assay is half-maximal.
